Assay results published in PubChem BioAssay (NCATS).
Records with an inconclusive call do not appear. A number with no mark means an inactive call. The source made the active and inactive calls. Calls come from the whole dose curve; as a rule, active = well fitted inhibition curve with a large enough effect; inconclusive = small, poorly fitted or top-dose-only effect; inactive = flat fitted curve, though single readings scatter.

biological target: Calcium and integrin-binding protein 1 (Homo sapiens) (UniProt Q99828); test: Primary qHTS for Identification of Calcium Integrin Binding Protein 1 (CIB1) Competitor (AID 1508620); conditions: CIB1-GST / FITC-alphaIIb peptide fluorescence polarization; series mostly up to 114 µM; activity change, negative = inhibition: at the top concentration;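 note: GST tagged CIB1 binding a fluorescein labelled alphaIIb integrin peptide tracer; top concentration of the series differs between compounds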
Summary of the method: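 Fluorescence polarization competition: CIB1-GST (1 uM final) preincubated with compound 15 min at room temperature, then FITC-labeled alphaIIb peptide (100 nM final) added for another 15 min. Polarization read at Ex 480/Em 540.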
% is set by controls: 0 for no effect and ±100 for the full control effect.

Calcium and integrin-binding protein 1 (Homo sapiens), sequence (Q99828 whole entry, looked up): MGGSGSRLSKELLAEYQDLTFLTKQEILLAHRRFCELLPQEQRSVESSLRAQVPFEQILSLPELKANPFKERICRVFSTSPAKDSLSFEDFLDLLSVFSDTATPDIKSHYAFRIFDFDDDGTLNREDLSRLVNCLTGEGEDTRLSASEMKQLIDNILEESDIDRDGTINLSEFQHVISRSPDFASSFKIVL

| SMILES | activity change, negative = inhibition | Potency |
| --- | --- | --- |
| O=C(c1ccco1)N1CCN(c2nc(-c3ccc(Br)cc3)cs2)CC1 | -0.0658% | – |
| CC(=O)N1CCN(C(=O)COC(=O)c2ccc([S+](C)(=O)[O-])c([N+](=O)[O-])c2)CC1 | -7.43% | – |
| COc1cc(O)c(C(CC(=O)N2CCCCCC2)c2ccc3c(c2)OCO3)c(OC)c1 (centres undefined) | -2.69% [at 228 µM] | – |
| CCOC(=O)c1ccoc1-c1ccc2ncnc(NCc3csc(C)n3)c2c1 | -3.63% | – |
| O=S(=O)(c1ccccc1)N1CCN(c2nc(C3CC3)nc3ccccc23)CC1 | 2.33% | – |
| O=C(Nc1ccccc1)Nc1nnc(-c2ccncc2)s1 | 6.04% | – |
| Cc1cc(C)nc(NC(=S)N2CCN(c3ncccc3Cl)CC2)c1 | -5.09% | – |
| CC(=O)Nc1sc2c(c1-c1ccc3c(c1)CCO3)CCNC2 | 1.43% | – |
| CC(=O)Nc1sc2c(c1C#N)CCN(C(C)C)C2 | -4.73% | – |
| Cc1ccc(-c2ccnc(N3CCC(C(N)=O)CC3)n2)cc1 | -1.39% | – |
| O=c1c2ccccc2nc2sc(Nc3ccc4c(c3)CNC4)nn12 | 9.1% | – |
| N#Cc1ccc(CSc2nc3ncc(Br)cc3[nH]2)cc1 | 34.4% | – |
| c1ccc(CN(Cc2ccccc2)Cc2nnc(-c3cc4ccccc4[nH]3)o2)cc1 | -1.42% | – |
| C#CCCC(=O)Nc1sc2c(c1-c1nc3ccccc3s1)CCNC2 | 7.8% | – |
| O=C(O)CN1C(=O)/C(=C/c2ccc(-c3cccc(Cl)c3)o2)SC1=S | 58.9% | – |
| O=C(Cn1ncccc1=O)NCCc1ccccc1 | 3.14% | – |
| Cc1cc(C)nc(NC(=S)N2CCN(c3nccs3)CC2)c1 | – | inactive |
| CCCCN1C(=O)c2ccccc2C1=O | 3.16% | – |
| Cc1ccc(OCCn2c(CCNCC3CCCCC3)nc3ccccc32)cc1 | -15.8% | – |
| COc1ccc(C2Nc3ccccc3C(=O)N2Cc2cccc(Cl)c2)cc1COc1ccc(NC(C)=O)cc1 (centres undefined) | 0.359% | – |

| SMILES | activity change, negative = inhibition | Potency |
| --- | --- | --- |
| FC(F)(F)c1ccc(-c2nc(-c3nnc4n3CCCCC4)c(C(F)(F)F)o2)cc1 | 2.16% | – |
| Cc1ccnc(NC(=S)N2CC3CN(c4cccc(C(F)(F)F)c4)CC3C2)c1 (centres undefined) | -7.68% | – |
| Fc1ccc(-c2ccc(Nc3nc(-c4ccncc4)nc4ccccc34)cc2F)cc1 | 4.1% | – |
| Cc1ccccc1C(=O)n1ccc2cc(-c3nc(NC(=O)Cc4ccc5c(c4)OCO5)sc3C)ccc21 | 5.2% | – |
| COc1ccc(C2=Nn3c(nnc3-c3ccccc3OC)SC2)cc1 | -5.97% | – |
| Cc1ccc(NS(=O)(=O)c2ccc3c(c2)CCN(C(=O)C(F)(F)F)C3)cc1C | 2.89% | – |
| Cc1cc(N[S+](=O)([O-])c2ccc(NC(=O)Cc3ccc4nccnc4c3)cc2)no1 | -10.7% | – |
| CCSC1=NS(=O)(=O)c2ccccc21 | -1.58% | – |
| O=C1CCCC2=C1C(c1[nH]ncc1Cl)N=C(Nc1nc3c(Br)cccc3o1)N2 (centres undefined) | -8.14% | – |
| CCOc1ccc(CCNC(=O)c2ccnn2Cc2cccc(C)c2)cc1OCC | -2.12% | – |
| O=C(Nc1ccc2sccc2c1)Nc1nnc(-c2cccnc2)s1 | 4.16% | – |
| CCOc1ccc(CCNC(=O)c2cc3sccc3n2CCN2CCN(C)CC2)cc1OCC | -0.993% | – |
| COC(=O)c1c(NC(=O)COC(=O)c2ccc(Cl)cc2[N+](=O)[O-])sc2c1CCCCC2 | -0.0089% | – |
| FC(F)(F)c1ccccc1-c1nccc(NCc2ccc(-c3cccnc3)cc2)n1 | 1.01% | – |
| O=C(Nc1ncc(Cc2ccc(C(F)(F)F)cc2)s1)c1ccc(-c2cccnc2)o1 | -1.49% | – |
| O=[S+]([O-])(Nc1ccccc1F)c1cccc(NC/C=C/c2ccccc2)c1 | 2.54% | – |
| COc1cccc(NS(=O)(=O)c2ccc(NCc3cccc(OC)c3O)cc2)c1 | -1.84% | – |
| CC(C)(N)C(=O)Nc1ccc(Cl)cc1C(=O)c1ccc[nH]1 | -0.117% | – |
| Cc1csc(CNc2ncnc3ccc(-c4cccnc4)cc23)c1 | -12.2% | – |
